Experimental data published in PubChem BioAssay AID709 (SRMLSC, 2007).
Out of some 65,000 compounds screened, about 3,600 (5.5%) were called active.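 The calls were made as follows: active = at 10 µM, mean starting fluorescence two-fold or more over control wells; inactive = the rest.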 The entries come from a sample that favours actives as a whole.

assay: intrinsic fluorescence of library compounds, ex339/em460 – biochemical, MLSMR library, data from DPM-DC assay, artefact control, profiling panel (AID 709); conditions: compound autofluorescence, ex339/em460 nm, NADH buffer; at 10 µM; stronger effect = higher value; 1 = no-compound wells, NADH background;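 also: signal is the first read of a kinetic run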

Structure (SMILES) | fluorescence fold increase
CCC(=O)Oc1cccc(C(=O)Nc2ccc(-c3nnc(-c4ccco4)o3)cc2)c1 | 1.53 (inactive)
COc1ccc2nc(NC3=NCN(CC4CCCO4)CN3)nc(C)c2c1 (configuration not stated) | 1.66 (inactive)
COC(=O)C(NC(C)=O)(Nc1nc2c(s1)CCCC2)C(F)(F)F (configuration not stated) | 1.04 (inactive)
Cc1onc(-c2ccccc2)c1C(=O)N1CCOCC1 | 1.04 (inactive)
COc1ccc(-n2c(SC)nc(O)cc2=O)cc1 | 1.1 (inactive)
FC(F)(F)c1cc(-c2ccco2)nc(N2CCOCC2)n1 | 1.11 (inactive)
CCn1c(=N)c(S(=O)(=O)c2ccc(F)cc2)cc2c(=O)n3ccccc3nc21 | 3.45 (active)
COCCCNC(=O)c1ccc2c(c1)ncn2-c1ccccc1OC | 1.07 (inactive)
O=C1CC(c2cccc(F)c2)C2=C(CCCC2=O)N1 (configuration not stated) | 1.17 (inactive)
CCOC(=O)c1[nH]c2ccc(OC)cc2c1NC(=O)N1CCOCC1 | 3.83 (active)
COc1ccc(N2CCN(C(c3cc4ccc(C)cc4[nH]c3=O)c3nnnn3C3CCCC3)CC2)cc1 (configuration not stated) | 1.25 (inactive)
Cc1nn2c3cc(N4CCOCC4)ccc3nc2c2ccccc12 | 1.11 (inactive)
Cc1ccc2c(c1)sc1ncc(NC(=O)c3ccccc3)c(=O)n12 | 2.43 (active)
CCCC(=O)N=c1sc2cccc(F)c2n1C | 1.09 (inactive)
O=C(Nc1ccc(-c2nnc(-c3ccccc3)o2)cc1)c1ccc(Br)o1 | 1.45 (inactive)
CCc1nc(N2CCN(c3nc(C)cc(C)n3)CC2)c2oc3ccccc3c2n1 | 2.49 (active)
Cc1cccc(-n2c(N)cc(=O)nc2SC(C)C(=O)NC2CCCCC2)c1 (configuration not stated) | 1.06 (inactive)
O=c1oc2cc(O)ccc2cc1-c1ccc(F)cc1 | 3.81 (active)
O=C(O)CCC(=O)N(Cc1cccs1)Cc1cccs1 | 1.09 (inactive)
COCCNC(=O)COc1ccc(C)c(C)c1 | 1.07 (inactive)
Brc1cnc(N2CCCC2)nc1N1CCCCC1 | 1.08 (inactive)
CCOC(=O)c1ccc(NC(=O)CS(=O)(=O)c2cn(CC)c3ccccc23)cc1 | 1.08 (inactive)
CSc1nc(O)c(Cc2ccccc2)c(=O)[nH]1 | 1.07 (inactive)
Cc1cc(C)nc(NC(=O)C(C)N2C(=O)c3ccccc3C2=O)n1 (configuration not stated) | 1.09 (inactive)
COc1ccc(C2C(C(=O)N3CCN(c4ccc(OC)cc4)CC3)c3ccccc3C(=O)N2C)cc1 (configuration not stated) | 1.12 (inactive)
CCCCc1nc2ccccc2c(NC(=O)CN2CCN(C)CC2)c1CCC | 1.08 (inactive)
CC1CN(c2cc(=O)n(Cc3ccc(F)cc3)c(=O)[nH]2)CC(C)O1 (configuration not stated) | 1.08 (inactive)
